Screening data from PubChem BioAssay.
HT1080 IDH1KD tx = toxicity to HT-1080 IDH1 knockdown cells (counter line). HT-1080 IDH1 knockdown viability, ATP luminescence, 48 h. Potency, µM (titrated, usually from 46.1 µM), usual class: cytotoxic. hit rate 2% among 360,000. AID 686971
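HT-1080-IDH1KD cells (IDH1 knocked down), 750/well in RPMI with 5% FBS, treated with compound 48 h at 37 degrees C. Viability by CellTiter-Glo luminescence, normalised to DMSO and no-cell wells; concentration-response curves classed.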
HT1080-NT tox = kills 2HG-producing HT-1080-NT fibrosarcoma cells; Potency, µM (highest dose often 46.1 µM), most hits filed as cytotoxic; HT-1080-NT fibrosarcoma viability, CellTiter-Glo ATP luminescence, 48 h; hit rate 1.6% among 360,000; AID 686970;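 also: NT is the 2HG producing partner of a matched IDH1 knockdown line; nearly all actives have a fitted effect of over 55% in size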
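A 48-hour cytotoxicity screen used HT-1080-NT cells plated 2 hours before compound delivery. ATP-based CellTiter-Glo luminescence measured viability, normalized to DMSO and no-cell controls.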
HepG2 tox = kills HepG2 cells in TGF-b inhibitor counter-screen | hit rate 0.76% among 410,000 | Potency, µM (doses to about 46.1 µM), usual class: cytotoxic | AID 588856 | HepG2 CAGA-GFP viability, ATP luminescence, 18 h
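CellTiter-Glo luminescence gave cytotoxicity after 18 hours at 37 degrees C. The cells were HepG2 CAGA-GFP in 1% FBS DMEM, stimulated with 500 pg/mL TGF-beta after compound addition. %Activity was normalised to no-cell wells (complete cell-killing) and DMSO (no toxicity), and curves were fitted and classified.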
KB-V1 MDR tox = KB-V1 MDR subline cytotoxicity | KB-V1 MDR cells viability, CellTiter-Glo, 72 h | AID 1347076 | Potency, µM (highest dose often 46.1 µM), most hits filed as cytotoxic | hit rate 3.4% among 400,000; also: nearly all actives have a fitted effect of over 60% in size
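Cytotoxicity toward P-gp-expressing KB-V1 cells was determined as loss of CellTiter-Glo luminescence after 72 h at 37 degrees C. Compounds were tested in quantitative HTS format across a concentration range, with curves fitted to normalized data.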
KB-3-1 tox = kills parental KB-3-1 adenocarcinoma cells; KB-3-1 viability, CellTiter-Glo ATP luminescence, 72 h; Potency, µM (highest dose often 46.1 µM), hits mostly cytotoxic; hit rate 1.4% among 400,000; AID 1347075; also: nearly all actives have a fitted effect of over 60% in size
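Luminescent ATP read-out (CellTiter-Glo) measures survival of drug-naive KB-3-1 cells after 72 h compound exposure at 37 °C. Titration series was screened from lowest to highest concentration, with DMSO vehicle plates as background controls.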
TGFb inhibitor = blocks TGF-b signaling | HepG2 CAGA-GFP TGF-b/SMAD3 reporter, GFP fluorescence, 18 h; TGF-beta stimulated, 500 pg/mL final | Potency, µM (titrated, usually from 46.1 µM), usual class: inhibitors | hit rate 1.2% among 410,000 | AID 588855; also: nearly all actives have a fitted effect of over 65% in size
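Read-out: total well GFP (ex488/em500-530) summed from mean per-cell fluorescence. Cells: HEPG2 CAGA-GFP, 1% FBS DMEM, 18 h at 37 degrees C with 500 pg/mL final TGF-beta. Unstimulated wells served as the full-inhibition control; stimulated DMSO wells = 0%.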
Of the large screens only hits and unclear results are named; the others gave an inactive call; ! = repeats disagree. The list is not random: actives were taken first. Their share in the collection is about 6.6%. Calls follow the shape of the dose curve; as a rule, active = well fitted curve in the direction sought with a large enough effect; inconclusive = small, poorly fitted or top-dose-only effect, or another doubt; inactive = no such curve, though single readings can be large; an effect the other way counts as inactive or inconclusive.

c1ccc(OCCNc2nc(NCC3CC3)nc3cc(-c4ccccc4)sc23)cc1	HT1080 IDH1KD tx inconclusive, HT1080-NT tox 15µM, KB-V1 MDR tox inconclusive, KB-3-1 tox inconclusive, TGFb inhibitor inconclusive
CC(=O)Nc1ccc(CN(C)CC2CCCN(CCc3cccc(C(F)(F)F)c3)C2)cc1 (configuration not stated)	HT1080 IDH1KD tx 21µM, HT1080-NT tox inconclusive
COc1ccc(NC(=O)CSc2nnc(Cc3cccs3)n2-c2ccc(C)cc2)cc1	none
O=C(NCc1ccccc1Cl)C1CCN(S(=O)(=O)Cc2ccccc2)CC1	none (no result: HT1080 IDH1KD tx, HT1080-NT tox)
O=C(Nc1ccc(S(=O)(=O)N2CCCC2)cc1)c1ccc(CN2CCOCC2)cc1	KB-V1 MDR tox inconclusive, KB-3-1 tox inconclusive, TGFb inhibitor inconclusive
CCc1ccc(NC(=O)N(Cc2ccco2)C(C)c2cccs2)cc1 (configuration not stated)	KB-V1 MDR tox 21µM, KB-3-1 tox inconclusive
Cc1ccc(S(=O)(=O)C2(C(=O)N3CCCCCC3)CC2)cc1	KB-V1 MDR tox 23µM
CCOC(=O)C1(Cc2cccc(OC)c2)CCN(C/C=C/c2ccccc2)CC1	TGFb inhibitor inconclusive
O=C(Nc1ccc(F)cc1)C1C(c2ccccc2)C1(Cl)Cl (configuration not stated)	TGFb inhibitor 16µM
COc1ccc(-c2cnc3c(NC=O)cc(-c4ccc(F)cc4)cn23)cc1OC	HT1080 IDH1KD tx inconclusive, HT1080-NT tox inconclusive, KB-V1 MDR tox inconclusive, KB-3-1 tox 0.21µM, TGFb inhibitor inconclusive
Cc1ccc(NC(=O)c2cc(S(=O)(=O)N3CCCc4ccccc43)ccc2F)cc1F	KB-3-1 tox 26µM, TGFb inhibitor inconclusive (no result: HT1080 IDH1KD tx, HT1080-NT tox)
COc1ccc(NC(=S)NCCC(c2ccccc2)c2ccccc2)c(OC)c1	HT1080 IDH1KD tx 22µM, KB-V1 MDR tox inconclusive, KB-3-1 tox inconclusive, TGFb inhibitor inconclusive
CN(C)CC(C)(C)CNS(=O)(=O)c1ccc(Cl)c(Cl)c1	HT1080 IDH1KD tx 16µM!
O=c1[nH]c(=O)n(C(c2ccccc2)(c2ccccc2)c2ccccc2)cc1N(CCO)CCO	KB-V1 MDR tox 16µM, KB-3-1 tox inconclusive
CC(C)c1ccc(CNCCSc2nnnn2C)cc1	none (no result: HT1080 IDH1KD tx, HT1080-NT tox)
CC(NC(=O)CSc1nc2ccccc2c(=O)[nH]1)c1ccccc1 (configuration not stated)	HT1080 IDH1KD tx inconclusive
N#C/C(=C\c1ccc(N2CCOCC2)o1)c1nc2ccccc2[nH]1	HT1080 IDH1KD tx inconclusive, HT1080-NT tox inconclusive
CCN1CCN(C(=O)c2ccc3c(c2)N(Cc2ccc(Cl)cc2)C(=O)c2ccccc2S3=O)CC1 (configuration not stated)	TGFb inhibitor inconclusive (no result: HT1080 IDH1KD tx, HT1080-NT tox)
Cc1ccc(S(=O)(=O)C2(C(=O)N3CCN(C4CCCCC4)CC3)CC2)cc1	KB-V1 MDR tox 16µM
Cn1c(Oc2ccc(Cl)cc2)c(C=O)c2ccccc21	HT1080 IDH1KD tx inconclusive, HT1080-NT tox inconclusive, KB-V1 MDR tox inconclusive, KB-3-1 tox 21µM, TGFb inhibitor inconclusive
CCS(=O)(=O)c1ncc(N(Cc2ccco2)Cc2sccc2C)c(C(=O)Nc2cc(C)ccc2C)n1	none (no result: HT1080 IDH1KD tx, HT1080-NT tox)
C=CCn1c(SCC(=O)NNC(=S)Nc2ccccc2)nnc1-c1ccccc1	none
CN(C)CCCN(C(=O)c1cc(-c2cccs2)nc2ccccc12)c1nc2ccc(F)cc2s1	HT1080 IDH1KD tx 21µM, HT1080-NT tox 8.2µM, KB-V1 MDR tox inconclusive, TGFb inhibitor inconclusive
O=C(NCCC1=CCCCC1)c1coc(=O)c(Br)c1	HT1080 IDH1KD tx 18µM, HT1080-NT tox 7.3µM, KB-V1 MDR tox inconclusive, KB-3-1 tox inconclusive, TGFb inhibitor inconclusive
C#CCN1C=C(C(=O)OCC)C(C)N(Cc2ccccc2I)S1(=O)=O (configuration not stated)	HT1080 IDH1KD tx 21µM, HT1080-NT tox inconclusive, TGFb inhibitor inconclusive
C[C@H]1CN([C@@H](C)CO)C(=O)c2cccc(NC(=O)Nc3ccc(C(F)(F)F)cc3)c2O[C@@H]1CN(C)S(=O)(=O)c1ccc(Cl)cc1	HT1080 IDH1KD tx 26µM, HT1080-NT tox inconclusive, KB-V1 MDR tox inconclusive, KB-3-1 tox inconclusive, TGFb inhibitor inconclusive
Cn1c(-c2c(N)n(C3CCCC3)c3nc4ccccc4nc23)nc2ccccc21	HT1080 IDH1KD tx inconclusive, HT1080-NT tox inconclusive, KB-V1 MDR tox 21µM, KB-3-1 tox 16µM, TGFb inhibitor inconclusive
COc1ccc(C)cc1Nc1n[n+](-c2ccccc2)c(-c2ccc(N(C)C)cc2)s1	KB-3-1 tox inconclusive
O=C(Nc1cccc(Cl)c1Cl)c1cc(S(=O)(=O)NCc2ccc3c(c2)OCO3)ccc1F	TGFb inhibitor inconclusive (no result: HT1080 IDH1KD tx, HT1080-NT tox)
C[C@@H]1CN([C@@H](C)CO)C(=O)c2ccccc2-c2ccccc2CO[C@@H]1CN(C)S(=O)(=O)c1ccc(C(F)(F)F)cc1	KB-V1 MDR tox 16µM, TGFb inhibitor inconclusive
CCCCC1Cc2[nH]c(=S)[nH]c(=O)c2C(c2ccc3ccccc3c2)O1 (configuration not stated)	HT1080 IDH1KD tx inconclusive, HT1080-NT tox inconclusive (no result: HepG2 tox, TGFb inhibitor)
COc1ccc(N2C(=O)CC(N(CCc3ccc(S(N)(=O)=O)cc3)C(=S)Nc3ccccc3)C2=O)cc1 (configuration not stated)	HT1080-NT tox inconclusive
CCCN(CCC)CCCNC(=O)C1CCN(c2nc3ccc(CC)cc3s2)CC1	TGFb inhibitor inconclusive (no result: HT1080 IDH1KD tx, HT1080-NT tox, KB-V1 MDR tox, KB-3-1 tox)
COc1ccccc1NC(=O)Cn1c(=O)n(CCc2ccccc2)c(=O)c2c3c(sc21)CN(C(C)=O)CC3	TGFb inhibitor inconclusive (no result: HT1080 IDH1KD tx, HT1080-NT tox)
CC(C)(C)c1cc[n+](C2=C([O-])c3ccccc3C(=O)/C2=N\S(=O)(=O)c2ccccc2)cc1	HT1080 IDH1KD tx 21µM, HT1080-NT tox inconclusive, TGFb inhibitor 14µM
COc1ccc2c(C)cc(=O)oc2c1	none
COc1ccccc1NC(=O)N1CC(=O)Nc2sc3c(c2C1c1ccccc1)CCCC3 (configuration not stated)	none (no result: HT1080 IDH1KD tx, HT1080-NT tox)
CCOc1ccc(OCC)c(NC(=O)Cn2ncc3c4ccccc4n(Cc4ccccc4)c3c2=O)c1	KB-V1 MDR tox inconclusive (no result: HT1080 IDH1KD tx, HT1080-NT tox)
O=[N+]([O-])c1cc(Cl)ccc1N1CCCC1	none
C[C@H](CO)N1C[C@H](C)[C@H](CN(C)S(=O)(=O)c2cccc(F)c2)OCc2ccccc2-c2c(n(C)c3ccccc23)C1=O	HT1080 IDH1KD tx inconclusive, HT1080-NT tox inconclusive, KB-3-1 tox 23µM, TGFb inhibitor inconclusive
COc1ccc2[nH]c3c(NCCCOC(C)C)ncnc3c2c1	HT1080 IDH1KD tx inconclusive, HT1080-NT tox inconclusive, KB-V1 MDR tox inconclusive
COc1ccc(C(=O)Cc2ccc(OC)c(OC)c2)cc1	KB-V1 MDR tox 23µM
Cc1cccc(NC(=O)C2(c3cccs3)CCOCC2)n1	KB-V1 MDR tox 16µM
